± gives the standard deviation of the averaged measurements.
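Wherever DuctApe activity index of respiration/growth curve (0 no growth to 9 maximum) is given: biolog PM4 phosphorus and sulfur plates, tetrazolium violet dye reduction read in the OmniLog every 15 min, kinetic curves scored by DuctApe, each plate run in triplicate.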

The first assay deals with Escherichia coli Nissle 1917. Kind of assay: area under OmniLog respiration curve over 48 h (OmniLog units x h); higher = more growth / nutrient utilisation; extreme values may be limits of the assay. As to conditions: nutrient role: sole sulfur source (pyruvate carbon); incubation: 48 h, 37 °C.
In the case of `Nc1ccc(S(=O)(=O)O)cc1` [p-Aminobenzene Sulfonic acid], the “area under OmniLog respiration curve” value amounted to 550 ± 470.

As to `CS(=O)(=O)CC[C@H](N)C(=O)O` [L-Methionine Sulfone], the “area under OmniLog respiration curve” value amounted to 31.6 ± 21.

Consider `NC(=O)CCCCC1CCSS1` (racemic) [DL-Lipoamide], for which the “area under OmniLog respiration curve” value is 561 ± 220.

On to `NCCS(=O)(=O)O` [Taurine], for which the “area under OmniLog respiration curve” value worked out at 7830 ± 160.

Turning to `O=S(=O)(O)SSS(=O)(=O)O` [Tetrathionate], the “area under OmniLog respiration curve” value is 7150 ± 120.

Another assay has as its system Escherichia coli Nissle 1917. Kind of assay: DuctApe activity index of respiration/growth curve (0 no growth to 9 maximum) (index 0-9); higher = more growth / nutrient utilisation, active = 3 or more; extreme values may be limits of the assay. The note with it: nutrient role: C-Source, carbohydrate; incubation: 48 h, 37 °C.
In the case of `O=C(CO)[C@@H](O[C@H]1O[C@H](CO)[C@@H](O)[C@H](O)[C@H]1O)[C@H](O)[C@H](O)CO` [Turanose], the DuctApe activity index is 0.333 (inactive).

With `OC[C@@H](O)[C@@H](O)[C@H](O)[C@@H](O)CO` [D-Sorbitol], the DuctApe activity index was 8.33 (active).

Consider `OCC(O)C(O)C(O)CO` (centres undefined) [Adonitol], for which the DuctApe activity index is 5 (active).

Turning to `OC[C@H]1OC(O)[C@H](O)[C@@H](O)[C@@H]1O` (stereo partly drawn) [a-D-Glucose], the DuctApe activity index was 7.67 (active).

Take `OC[C@@H](O)[C@@H](O)[C@H](O)[C@H](O)CO` [D-Mannitol]: the DuctApe activity index is 7.67 (active).

With `OC[C@H]1O[C@@H](Oc2ccc(O)cc2)[C@H](O)[C@@H](O)[C@@H]1O` [Arbutin], the DuctApe activity index is 0 (inactive).

Consider `OCC1(O)OC[C@@H](O)[C@H](O)[C@@H]1O` (stereo partly drawn) [D-Tagatose], for which the DuctApe activity index is 7.33 (active).

With `OC[C@H](O)C(O)[C@@H](O)CO` [L-Arabitol], the DuctApe activity index was 0 (inactive).

`C[C@@H](O)[C@H](O)[C@H](O)[C@@H](O)C=O` [D-Fucose]: the DuctApe activity index was 0 (inactive).

Still in this assay, the particulars now being: nutrient role: C-Source, carboxylic acid; incubation: 48 h, 37 °C.
`C/C=C/C=C/C(=O)O` [Sorbic acid]: the DuctApe activity index is 0 (inactive).

For the compound `O=C(O)c1ccccc1O` [2-Hydroxybenzoic acid], the DuctApe activity index was 0 (inactive).

For `O=C(O)C(O)C(O)C(=O)O` (centres undefined) [m-Tartaric acid], the DuctApe activity index is 0 (inactive).

`O=C(O)CC(CC(=O)O)C(=O)O` [Tricarballylic acid]: the DuctApe activity index was 0 (inactive).

In the case of `CCCCCCCCCC(=O)O` [Capric acid], the DuctApe activity index was 0 (inactive).

Regarding `O=C(O)CCC(=O)C(=O)O` [a-Ketoglutaric acid], the DuctApe activity index is 6.67 (active).

In the case of `C=C(CC(=O)O)C(=O)O` [Itaconic acid], the DuctApe activity index was 0 (inactive).

For the compound `O=C(O)C[C@H](O)C(=O)O` [L-Malic acid], the DuctApe activity index is 8.67 (active).

With `O=C(O)C[C@@H](O)C(=O)O` [D-Malic acid], the DuctApe activity index was 5.33 (active).

In the case of `CCCC(=O)C(=O)O` [a-Keto-Valeric acid], the DuctApe activity index was 0 (inactive).

As for `O=C(O)[C@H](O)[C@@H](O)C(=O)O` [L-Tartaric acid], the DuctApe activity index is 0 (inactive).

In the case of `O=C(O)[C@H]1OC(O)[C@H](O)[C@@H](O)[C@@H]1O` (stereo partly drawn) [D-Glucuronic acid], the DuctApe activity index was 9 (active).

The same assay, now with this note: nutrient role: sole nitrogen source (pyruvate carbon); incubation: 48 h, 37 °C.
In the case of `N[C@H]1C(O)O[C@H](CO)[C@H](O)[C@@H]1O` (stereo partly drawn) [D-Galactosamine], the DuctApe activity index was 0 (inactive).

`O=C(O)CC[C@@H](C(=O)O)N1C(=O)c2ccccc2C1=O` [N-Phthaloyl-L-Glutamic acid]: the DuctApe activity index was 6 (active).

On to `Nc1nc2[nH]cnc2c(=O)[nH]1` [Guanine], for which the DuctApe activity index was 0 (inactive).

As to `NCC(=O)N[C@@H](CC(N)=O)C(=O)O`, the DuctApe activity index was 8 (active).

Regarding `N[C@@H]1C(O)O[C@H](CO)[C@@H](O)[C@@H]1O` (stereo partly drawn) [D-Mannosamine], the DuctApe activity index was 1.67 (inactive).

The same assay, now with this note: nutrient role: sole phosphorus source (pyruvate carbon); incubation: 48 h, 37 °C.
As for `O=P(O)(O)OP(=O)(O)O` [Pyrophosphate], the DuctApe activity index was 9 (active).

Turning to `Nc1nc2c(ncn2[C@@H]2O[C@H](CO)[C@@H](OP(=O)(O)O)[C@H]2O)c(=O)[nH]1` [Guanosine 3`-Monophosphate], the DuctApe activity index was 9 (active).

In the case of `Nc1nc2c(ncn2[C@@H]2O[C@H](COP(=O)(O)O)[C@@H](O)[C@H]2O)c(=O)[nH]1` [Guanosine 5`-Monophosphate], the DuctApe activity index was 8.67 (active).

Consider `O=P(O)(O)OC[C@H]1OC(O)[C@@H](O)[C@@H](O)[C@@H]1O` (stereo partly drawn) [D-Mannose-6-Phosphate], for which the DuctApe activity index was 8.33 (active).

For `Nc1ncnc2c1ncn2[C@@H]1O[C@@H]2COP(=O)(O)O[C@H]2[C@H]1O` [Adenosine 3`,5`-Cyclic Monophosphate], the DuctApe activity index is 6.67 (active).

For the compound `O=P(O)(O)OC[C@H]1OC(O)C[C@@H](O)[C@@H]1O` (stereo partly drawn) [2-Deoxy-D-Glucose 6-Phosphate], the DuctApe activity index was 0 (inactive).

For the compound `Nc1ccn([C@@H]2O[C@H](COP(=O)(O)O)[C@@H](O)[C@H]2O)c(=O)n1` [Cytidine 5`-Monophosphate], the DuctApe activity index was 8.67 (active).

For the compound `O=c1ccn(C2OC(COP(=O)(O)O)C(O)C2O)c(=O)[nH]1` (centres undefined) [Uridine 5`-Monophosphate], the DuctApe activity index was 8.67 (active).

The assay is the same for the next values; noted with them: nutrient role: sole sulfur source (pyruvate carbon); incubation: 48 h, 37 °C.
In the case of `Nc1ccc(S(=O)(=O)O)cc1` [p-Aminobenzene Sulfonic acid], the DuctApe activity index is 0 (inactive).

With `CS(=O)(=O)CC[C@H](N)C(=O)O` [L-Methionine Sulfone], the DuctApe activity index is 0 (inactive).

`NC(=O)CCCCC1CCSS1` (racemic) [DL-Lipoamide]: the DuctApe activity index is 1 (inactive).

As to `NCCS(=O)(=O)O` [Taurine], the DuctApe activity index is 8 (active).

Take `O=S(=O)(O)SSS(=O)(=O)O` [Tetrathionate]: the DuctApe activity index was 7.67 (active).

For the origin of these results see the supplement of paper PMC9801561.
